# Source: PubChem (several laboratories)
# NadD block – inhibitors of S. aureus NadD, primary screen, biochemical, colorimetric, uHTS. actives 0.78% (n = 360,000). Nicotinate-nucleotide adenylyltransferase NadD (Staphylococcus aureus N315). purified NadD enzyme, colorimetric absorbance read-out. inhibition, % at 20 µM; in the data active = inhibition above about 26%
# MsrA inh – bovine MsrA enzyme inhibitors, primary screen, biochemical, absorbance, HTS | inhibition, % at 15.5 µM | Methionine sulfoxide reductase A (Bos taurus) | actives 0.75% (n = 360,000) | AID 651718, 2012 | purified bovine MsrA, absorbance read-out; in the data active = inhibition above about 4.5%;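 note: 0% = vehicle wells with enzyme and 100% = reference inhibitor wells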
# rCAG RNA binder – binders of r(CAG) RNA repeats, primary screen, biochemical, fluorescence. r(CAG) RNA repeat, TO-PRO-1 dye displacement fluorescence. AID 651821, 2012. actives 1.3% (n = 370,000). inhibition, % at 3 µM;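 active = inhibition above the plate cutoff, the mean of all test compounds on that plate plus 3 SD, cut at about 35% in these data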;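 note: 0% = DMSO alone and 100% = 100 µM mitoxantrone as full dye displacement; higher means more dye released from RNA so lower well fluorescence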
# Pemphigus Ab inh – inhibitors of pemphigus antibody binding to DSG3, primary screen, biochemical, bead-based, flow cytometry, scFv-GFP. Desmoglein-3 (Homo sapiens), P32926. DSG3-coupled beads, scFv-anti-DSG3-GFP binding; active compounds read low. binding (percent of control), % at 10 µM. actives 0.48% (n = 310,000). AID 588358, 2011;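 active = binding more than 3 SD below its plate's average and above zero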;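 note: hits lower antibody fragment binding to DSG3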
# MsrA act – bovine MsrA enzyme activators, primary screen, biochemical, absorbance, HTS; Methionine sulfoxide reductase A (Bos taurus); purified bovine MsrA, absorbance read-out; activation, % at 10.6 µM; actives 0.3% (n = 360,000); in the data active = activation above about 7.5%;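 note: 0% = vehicle and 100% = reference activator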
# DAGLB inh – DAGLB lipase inhibitors, primary screen, biochemical, fluorescence, HTS. Diacylglycerol lipase-beta (Homo sapiens), Q8NCG7. HEK293T DAGLB membrane lysate, EnzChek fluorogenic substrate. inhibition, % at 5.17 µM. actives 0.059% (n = 340,000). AID 504411, 2011; in the data active = inhibition above about 34%;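 note: 0% = enzyme with vehicle and 100% = wells lacking enzyme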
# Starred values were filed as active, the others as inactive; . = no result given. Shown are actives, neighbours in structure and some others; about 3.2% of the full set was active somewhere.
SMILES,NadD block,MsrA inh,rCAG RNA binder,Pemphigus Ab inh,MsrA act,DAGLB inh
COC(=O)[C@]12CCCCC=C1N(Cc1ccc(Cl)cc1Cl)C(=O)[C@H](CC(=O)NCc1cccs1)C2,1,1,7,.,-4,.
COCCn1c(=NC(=O)c2ccc(S(=O)(=O)N3CCCc4ccccc43)cc2)sc2cc(S(C)(=O)=O)ccc21,14,1,4,85,-1,-4
CCOc1ccc(-n2ccc(=O)c(C(=O)Nc3ccc(S(=O)(=O)Nc4nccs4)cc3)n2)cc1,26,4,68*,101,-9,2
Nc1c(C(=O)NCC(O)c2ccccc2)cnn1-c1ccccc1 (stereo not drawn),.,.,3,.,.,.
C/C=C(\C)C(=O)OC1CC(C)(C)C[C@H]2C3=CC[C@@H]4[C@@]5(C)CCC(O[C@@H]6O[C@@H](C(=O)O)[C@@H](O)C(O[C@@H]7OC[C@H](O)[C@@H](O)[C@@H]7O[C@@H]7OC(CO)C(O)[C@@H](O)[C@@H]7O)C6O[C@@H]6OC(CO)C(O)C(O)C6O)[C@@](C)(CO)[C@@H]5CC[C@]4(C)[C@]3(C)CC(O)[C@@]12CO (stereo partly drawn),-2,-1,45*,93,2,0
Cc1ccccc1-n1c(SCC(=O)O)nc2sc3c(c2c1=O)CCCC3,-9,2,10,103,-1,5
CCn1c(SCC(=O)n2c(C)c(C)c3ccccc32)nnc1-c1ccco1,6,-1,4,79*,-11,-1
O=c1[nH]cnc2c1ccn2C1OC(CO)C(O)C1O (stereo not drawn),2,0,1,.,-1,-1
CCOC(=O)c1c(N)nn(C(=O)C(C)(C)C)c1-c1ccccc1,3,0,1,92*,-2,-1
CC1CC(=Cc2ccc([N+](=O)[O-])cc2)C(=O)O1 (stereo not drawn),-4,3,1,98,-7,-1
CCc1nnc(NC(=O)c2ccc(S(=O)(=O)N3CCCC(C)C3)cc2)s1 (stereo not drawn),-6,0,0,95,-3,1
COc1ccc(Cl)cc1NC(=O)CSc1nnc(Cc2ccc(C)cc2)c(=O)[nH]1,5,1,75*,99,-5,10
O=C(c1ccco1)N1N=C(c2cccs2)CC1c1ccc(F)cc1 (stereo not drawn),0,2,5,97,-2,-12
O=C(Nc1ccccc1)Nc1ncc([N+](=O)[O-])s1,-1,0,11,116,0,11
C=CCn1c(C)cc(C(=O)COC(=O)CNC(=O)c2ccccc2)c1C,4,0,-7,72*,-1,0
NSc1nc(N)c2nc(-c3ccccc3)c(-c3ccccc3)nc2n1,24,4,20,67*,-10,-1
Cc1ccc(S(=O)(=O)N2C(c3cccc(Cl)c3)CC=C(C(=O)O)C2c2cccc(Cl)c2)cc1 (stereo not drawn),.,0,4,.,.,.
COc1cccc(-c2cnc3c(NC(C)=O)cc(-c4ccc(C(=O)N5CCOCC5)cc4)cn23)c1,-1,0,6,.,-1,.
COc1cc2c(cc1OC)CN(C(=O)/C=C/c1cc(OC)c(OC)c(OC)c1)CC2,-4,1,2,104,0,-3
O=C(/C=C/c1ccc2c(c1)OCO2)NCCS(=O)(=O)N1CCN(c2ccccc2)CC1,1,2,6,104,-10,-2
N#Cc1ccccc1NC(=O)c1ccc2c(Cl)c3c(nc2c1)CCCC3,3,0,9,93*,-10,-4
CC(C)CCN1C(=O)COc2ccccc2C1c1nnnn1-c1ccc2c(c1)OCCO2 (stereo not drawn),.,.,3,.,.,.
CC(=O)Nc1ccc(S(=O)(=O)N2CCN(C(=O)C(=O)c3cccc(C(F)(F)F)c3)CC2)cc1,.,1,3,.,.,.
O=C(O)c1ccc(-c2nc3ccccc3[nH]2)cc1,-1,1,-1,98,-3,3
CCc1ccc(S(=O)(=O)NC2CCCCNC2=O)cc1 (stereo not drawn),-1,0,19,76*,1,2
SMILES,NadD block,MsrA inh,rCAG RNA binder,Pemphigus Ab inh,MsrA act,DAGLB inh
O=CN/C=C/c1cc(O)ccc1O,13,2,11,78*,-3,-1
CCOc1ccc(CCNC(=O)c2cc(-c3ccccc3)c(N3CCOCC3)s2)cc1OC,.,.,10,.,.,.
NS(=O)(=O)c1ccc(-c2ccc(/C=N/NC(=O)c3ccc([N+](=O)[O-])cc3)o2)cc1,4,4,2,75*,-7,6
COC(=O)Cn1c(=NC(=O)c2nc3ccccc3s2)sc2cc(S(N)(=O)=O)ccc21,14,0,6,100,2,0
COc1ccc(OC)c(/C=N/NC(=S)NCCc2ccccc2)c1,-34,1,0,62*,-4,-3
CCOC(=O)Nc1nc(C)c(C(=O)c2ccc(Cl)cc2)s1,-4,0,6,114,-12,2
CCOC(=O)N1CCN(S(=O)(=O)c2ccc(C(=O)NNc3nc4c(C)cccc4s3)cc2)CC1,14,0,76*,79,-2,1
Cn1cccc1-c1nc2ccc(NC(=O)c3ccco3)cc2[nH]1,0,7.3*,6,98,-1,-1
Cc1cccc(C)c1NC(=O)c1cn(-c2ccccc2)nc1-c1ccccc1,4,1,0,111,-2,-2
COc1ccc(O)c(/C=N/n2c(-c3ccco3)csc2=Nc2cccnc2)c1,9,1,3,1.2*,-6,0
C#CCCCN([C@@H](CC(C)C)C(=O)OC)S(=O)(=O)c1ccc(F)cc1Br,.,.,-4,.,.,.
CCOC(=O)CN1N=C(c2ccc(Cl)cc2)CCC1=O,-2,1,-2,66*,-1,-2
O=C(COC(=O)CN1C(=O)c2ccccc2C1=O)Nc1ccccc1C(F)(F)F,-1,-1,0,84*,-3,-3
CC1(C(=O)NS(=O)(=O)c2ccc(Cl)cc2)CCN1C(=O)Cc1ccccc1Cl (stereo not drawn),2,1,14,.,-1,.
C/C(=N\NC(=O)c1cc2ccccc2cc1O)c1ccccn1,8,1,47*,120,-8,-2
O=C(/C=C/c1cccc(F)c1)Nc1cc(S(=O)(=O)N2CCOCC2)ccc1N1CCCC1,6,0,7,-24*,0,3
Cc1c(O[C@@H]2O[C@H](CO)[C@@H](O)[C@H](O)[C@H]2O)ccc2c1oc(=O)c1ccccc12,-4,2,2,93,-5,-2
O=C(N/N=C\c1cccc([N+](=O)[O-])c1O)C1COc2ccccc2O1 (stereo not drawn),3,1,14,31*,-4,9
C[C@H]1C[C@H]2[C@@H]3CCC4=CC(=O)C=C[C@]4(C)[C@@]3(Cl)[C@@H](O)C[C@]2(C)[C@@]1(O)C(=O)CO,-1,-1,2,-13*,-2,0
